What was measured:
Conditions in all cases: concentration: 1 μM, replicates: in singlicate; n = 1
[1] = system: PRKD3
[2] = system: PRKG1
[3] = system: PRKG2
[4] = system: T1, PRKR
T1 construct: gene EIF2AK2

[5] = system: PRKX
[6] = system: PRP4
[7] = system: T2, PYK2
T2 construct: gene PTK2B

[8] = system: QSK
[9] = system: RAF1
[10] = system: RET
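Note: KINOMEscan kinase panel screen.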

Structure (SMILES)	%Inh [1]	%Inh [2]	%Inh [3]	%Inh [4]	%Inh [5]	%Inh [6]	%Inh [7]	%Inh [8]	%Inh [9]	%Inh [10]
CN1CCN(CCCNc2nccc(-c3c(-c4ccc(F)cc4)nn4cc(C(F)(F)F)ccc34)n2)CC1 [GW621581]	62%	10%	0%	0%	13%	25%	0%	0%	8%	0%
CSc1cccc2c(-c3ccncn3)c(-c3ccc(F)cc3)nn12 [GW514786]	100%	17%	0%	0%	16%	19%	0%	14%	4%	29%
Nc1n[nH]c2cnc(-c3ccccc3)cc12 [SB-642124]	0%	0%	0%	0%	19%	18%	5%	0%	11%	0%
COc1ccc(Nc2nccc(NCCNC(=O)c3cc4ccccc4s3)n2)cc1 [GSK1379896]	0%	0%	0%	0%	16%	17%	0%	2%	9%	25%
CN(C)Cc1ccc(-c2ccc3c(Nc4ccc(Oc5ccccn5)cc4)ccnc3c2)o1 [GW567148]	0%	0%	0%	0%	22%	4%	0%	0%	0%	1%
Cc1cccc(NC(=O)Nc2ccc(Oc3ncnc4ccn(C)c34)cc2)c1	0%	100%	0%	0%	0%	0%	0%	0%	0%	94%
CNC(=O)c1ccccc1Nc1nc(Nc2ccc(N3CCOCC3)cc2)ncc1Cl.Cl [GSK1576028]	81%	74%	88%	72%	17%	77%	99.7%	18%	0%	100%
Cc1ccc(C)c(NC(=O)NC2CCN(c3ccnc(Nc4ccc(F)cc4)n3)C2)c1 (centres unmarked) [GSK1379720]	0%	0%	0%	0%	4%	51%	19%	13%	14%	0%
COc1cc(Nc2ncc3c(C)nc(-c4cc5ccccc5[nH]4)n3n2)cc(OC)c1OC [GW869516]	0%	0%	0%	35%	0%	0%	36%	0%	18%	45%
COc1cccc(-c2ccc3c(NC(=O)C4CC4)n[nH]c3n2)c1 [SB-710903]	0%	0%	0%	0%	0%	70%	6%	0%	12%	6%
COC(=O)Nc1nc2ccc(Oc3ccc(NC(=O)Nc4cc(C(F)(F)F)ccc4F)cc3)cc2n1C.Cl [GW692089]	5%	14%	5%	0%	0%	58%	0%	0%	85%	99.5%
Cl.c1ccc(-c2ccc3c(Nc4ccc5[nH]ncc5c4)ccnc3c2)nc1 [GW440137]	17%	0%	0%	0%	19%	66%	2%	6%	15%	76%
CN(c1ccc(NC(=O)Nc2cc(C(F)(F)F)ccc2F)cc1)c1ccnc(Nc2ccc(S(N)(=O)=O)cc2)n1 [GW809893]	0%	16%	17%	3%	0%	14%	94.8%	25%	88%	100%
O=c1[nH]cc(-c2ccc(N3CCOCC3)cc2)c2sc(-c3cn[nH]c3)cc12 [GSK2276055]	4%	0%	10%	34%	10%	0%	0%	11%	0%	3%
Fc1ccc(-c2ncn(C3CCNCC3)c2-c2ccnc(Oc3ccc(-c4ccccc4)cc3)n2)cc1 [SB-245391]	0%	6%	26%	25%	0%	0%	80%	7%	0%	3%
Cl.Cl.NCC(NC(=O)c1cc(-c2ccccc2)c(-c2ccnc3[nH]ccc23)s1)c1ccccc1 (centres unmarked) [GSK1321561]	38%	70%	18%	3%	76%	5%	0%	14%	18%	35%
O=C(O)C(F)(F)F.O=C(O)C(F)(F)F.O=c1[nH]ccc2nc(N[C@@H]3CCCNC3)nc(Nc3ccc(S(=O)(=O)N4CCOCC4)cc3)c12 [GSK2177277]	100%	66%	96.5%	86%	94.6%	92.9%	98.9%	85%	0%	99.9%
CC(C)c1nc(-c2cccc(NS(=O)(=O)c3c(F)cccc3F)c2F)c(-c2ccnc(Nc3ccc(N4CCOCC4)nc3)n2)s1 [GSK2008607]	100%	0%	0%	29%	0%	0%	3%	90.5%	100%	99.7%
CCCCc1nn2ncccc2c1-c1ccnc(Nc2ccc(N3CCN(C)CC3)cc2)n1 [GW684941]	86%	0%	4%	0%	31%	36%	40%	43%	0%	99.5%
COc1cc(Nc2nccc(N3CCC(NC(=O)c4cc5ccccc5s4)C3)n2)cc(OC)c1OC (centres unmarked) [GSK1379760]	0%	9%	7%	8%	24%	48%	0%	100%	15%	21%
Clc1ccc(-c2nn3ncccc3c2-c2ccnc(Nc3ccc4c(c3)OCCO4)n2)cc1 [GW829116]	3%	0%	0%	0%	0%	0%	24%	0%	16%	24%
FC(F)(F)c1ccc(/C=C/c2cncnc2Nc2ccc3[nH]c(Cc4ccccc4)nc3c2)cc1 [GW709199]	0%	0%	6%	2%	0%	0%	30%	0%	46%	8%
COc1ccc(CNC(=O)NC2CCN(c3ccnc(Nc4ccc(F)cc4)n3)CC2)cc1 [GSK1379788]	0%	0%	0%	0%	5%	46%	0%	0%	7%	0%
Cc1ccc(C(=O)N2CC[C@@H](O)C2)cc1-n1c(C)cc(OCc2ccc(F)cc2F)c(Br)c1=O	7%	6%	0%	0%	0%	20%	2%	0%	25%	10%
COc1ccc(Nc2nccc(N3CCC(NC(=O)Nc4cccc(OC)c4)C3)n2)cc1 (centres unmarked) [GSK1379742]	0%	0%	0%	0%	15%	12%	5%	6%	3%	7%
CC(=O)N1CCN(c2ccc(Nc3nccc(-c4sc(C(C)C)nc4-c4cccc(NS(=O)(=O)c5cccc(Cl)c5)c4)n3)cn2)CC1 [GSK1660437]	100%	25%	0%	0%	5%	2%	0%	10%	86%	54%
Cl.Cl.NCC(C(=O)Nc1cc(Br)c(-c2ccnc3[nH]ccc23)s1)c1ccccc1 (centres unmarked) [GSK1269851]	41%	94.6%	86%	0%	88%	83%	2%	15%	0%	32%
O=C(Nc1cccc(-c2nn3ccccc3c2-c2ccnc(Nc3cccc(C(F)(F)F)c3)n2)c1)c1c(F)cccc1F [GSK292658]	29%	3%	0%	0%	8%	5%	0%	2%	72%	73%
O=C(Nc1n[nH]c2cc(-c3ccoc3)ccc12)C1CC1 [SB-738481]	0%	0%	14%	0%	0%	0%	9%	11%	0%	0%

— PMC5540273 (PLoS ONE, 2017)
